Experimental data from PubChem BioAssay AID1578 (Sanford-Burnham Center for Chemical Genomics, 2009).
Hit rate of the full screen: of about 290,000 compounds, about 3,000 (1%) were called active. Shown is part of a subset that was picked to be rich in actives. A number with no mark means an inactive call. Cut-off read from the data, not from the text of the source: active = inhibition mostly above about 36% (no sharp cut-off); inactive = mostly below about 34%.

test: inhibition of NOD1-driven NF-kB reporter – cell-based, luminescence, uHTS, primary screen (AID 1578); conditions: NOD1-driven NF-kB luciferase reporter cells, at 4 µM, stronger effect = higher value;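 note: HEK-293T reporter cells stimulated with the NOD1 agonist gamma-tri-DAP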

SMILES	inhibition
CC(=O)Nc1ccc(Nc2nc(-c3sc(NC(C)=O)nc3C)cs2)cc1	32.9%
COc1cc(N=CC2=C(O)c3ccccc3C2=O)cc(OC)c1	-21.7%
CN(Cc1ccccc1)S(=O)(=O)c1nnc(NC(=O)c2ccccc2)s1	1.1%
CCOc1ccc(-c2nc(N)ncc2-c2ccc(Cl)cc2)c(O)c1	34.1% (active)
COc1ccc(CCn2ccc(O)c(Cc3ccc(Cl)cc3)c2=O)cc1OC	3.1%
Fc1ccc(-c2noc(-c3ccc4c(c3)CCO4)n2)cc1	-17.4%
O=C(CSc1nnc(NC(=O)C2CC2)s1)NCc1ccc(F)cc1	-10%
COCCCNC(c1ccccc1)c1ccncc1 (stereo not given)	-23.2%
O=C(Nc1ccc(Nc2ccccc2)cc1)C(Cl)Cl	-5.4%
O=C(N/N=C(\CC(=O)c1cccs1)C(F)(F)F)c1ccncc1	-3.7%
CC(Sc1nc(-c2ccccc2)cc(C(F)(F)F)n1)C(=O)N1CCCC1 (stereo not given)	-30.7%
Cc1oc(-c2ccc3c(c2)OCCO3)cc1C(=O)O	89.2% (active)
Cc1cc(C)cc(NC2=C(N)C(=O)c3ccccc3C2=O)c1	-4.5%
COc1ccc(/C=C/C(=O)Oc2ccc(C)cc2)cc1	-12.4%
Cc1ccccc1NC(=O)c1ccc2nccnc2c1	-15.6%
N#Cc1c(C(F)(F)F)cc(-c2ccc(F)cc2)[nH]c1=O	-17.2%
CSc1ccc(C(=O)C2CCCN(C(=O)CN3CCOC3=O)C2)cc1 (stereo not given)	-29.8%
COc1ccc(CCNC(=O)C/C(C)=N/NC(=O)COc2ccc(C)cc2Br)cc1OC	39.1%
Cc1ccc2nc(CNC(=O)C3CCC(=O)N(Cc4ccccc4F)C3)cn2c1 (stereo not given)	-21.3%
COC(=O)c1c(NC(=O)COC(=O)CNC(=O)c2ccco2)sc(C)c1C	-14.8%

SMILES	inhibition
O=c1cc(-c2ccc3c(c2)OCO3)oc2ccccc12	-38.2%
O=C(CNC(=S)N(CCCN1CCOCC1)Cc1cccs1)NCc1ccc(Cl)cc1	-16.7%
CC(=O)NCc1ccc(C(=O)CCl)cc1	-4%
CN(C)S(=O)(=O)c1ccc(Oc2ccccc2)cc1	-4.6%
CCOC(=O)NC(=O)/C(C#N)=N\Nc1cccc(Cl)c1	55.7% (active)
Cc1[nH]n2c(=O)cc(C(C)(C)C)nc2c1-c1ccccc1	85.3% (active)
Cc1ccc(C(=O)NC(=S)N2CCN(C)CC2)cc1	-21.2%
C[n+]1ccccc1/C=C1\Sc2ccccc2N1CCO	-20.4%
COc1ccc(Cl)cc1N/C(N)=N/c1nc(CSc2ccc(C)cc2)cc(=O)[nH]1	-6%
CC(C)(C)c1ccc(C(=O)Nc2ccc(NC(=O)C(=O)O)cc2)o1	-19%
COc1cccc2sc(Nc3nnc(-c4cccs4)o3)nc12	84.7% (active)
O=C(N/N=C/c1ccccn1)c1ccccc1	-39%
C(=N\Nc1nc2ccccc2[nH]1)/c1ccc2ncccc2c1	18.6%
CC(C)NC(=O)CC(=O)N/N=C\c1ccccc1C(=O)O	-33.7%
O=C(O)c1ccc(C(=O)C(=O)c2ccccc2)cc1	-2.3%
O=C(Cc1cccc2ccccc12)N/N=C/c1ccc(Sc2cccc3cccnc23)o1	61.9%
Cc1ccc(CC(=O)NCc2ccc(Cl)cc2)cc1	-57.8%
CC(C)OC1(c2ccccc2)OC(=O)c2ccccc21 (stereo not given)	13.3%
Cc1ccc(S(=O)(=O)N/N=C/c2ccccc2O)cc1	-2.2%
Cc1cc(-c2onc3ccc(Cl)cc23)ccc1O	52.9% (active)

SMILES	inhibition
O=C(Nc1ccccc1)C1=C[C@H](c2csc3ccccc23)C[C@H](OCc2ccc(CO)cc2)O1	-4.6%
COC(=O)c1cn(NC(=O)c2ccc([N+](=O)[O-])cc2Cl)c(=O)c2ccccc12	-35.6%
CN1C=CC(=C2C(=O)c3ccccc3C2=O)C=C1	-58.3%
O=C(NNS(=O)(=O)c1ccc([N+](=O)[O-])cc1)C(=O)Nc1cccc(C(=O)O)c1	-14.5%
Cc1cc(-c2ccc([N+](=O)[O-])cc2)nc2ccccc12	-26.6%
C/C(=N\N=C(/N)SC1CC(=O)N(c2ccc(Br)cc2)C1=O)c1cccs1 (stereo not given)	87.7% (active)
O=C1CC(c2ccc(F)cc2)C2=C(CCCC2=O)N1 (stereo not given)	-5.5%
COC(=O)C1(CCSC)NC(c2ccco2)C2C(=O)N(C)C(=O)C21 (stereo not given)	-7.2%
O=C1/C(=C/c2ccc(O)cc2)COc2ccccc21	-6.1%
CCOC(=O)Cc1cnc(NC(=O)Cn2nnc(-c3ccc(OCC)cc3)n2)s1	0.4%
Fc1ccccc1NC(=S)NCCc1ccccc1	11.7%
COc1ccc(/C=N/Nc2snc(SC)c2C#N)cc1OC	-0.1%
O=C(OCC(=O)c1cccs1)c1ccccc1	2.3%
Nc1nc(=S)[nH]c2c1C1(CCCC1)Cc1ccccc1-2	14.3%
CC(=O)Oc1ccc(/C=C(\NC(=O)c2ccco2)C(=O)Nc2ccc(C(C)=O)cc2)cc1	-31.3%
O=C(NC(=S)Nc1nc(-c2cccc([N+](=O)[O-])c2)cs1)c1ccccc1Cl	-36.4%
CC(C)(C)n1cnc2cc(NC(=O)c3ccccc3)ccc21	-12.2%
CCOC(=O)c1c(Nc2ccccc2)sc(/C=C2\C=Nc3ccccc32)c1O	-68%
O=C1CSC(c2cn(-c3ccccc3)nc2-c2cc3ccccc3oc2=O)N1Cc1ccco1 (stereo not given)	3.1%
CC1CCCCC1NC(=O)CCn1ccc2cc(S(=O)(=O)N3CCCC3)ccc21 (stereo not given)	13.3%
